Measurements taken from PubChem BioAssay AID504389 (National Center for Advancing Translational Sciences (NCATS), 2011).
Results filed as inconclusive are left out. Unmarked numbers belong to inactive results. Active and inactive are the calls of the source. The call rests on the fitted dose curve; in most records, active means well fitted curve in the direction sought with a large enough effect; inconclusive means small, poorly fitted or top-dose-only effect, or effect the other way, or another doubt; inactive means no such curve, though single readings can be large or run the other way.

Molecular target: Thyrotropin receptor (Homo sapiens) (UniProt P16473)
Test: qHTS Assay for Antagonists of the Thyroid Stimulating Hormone Receptor: SAR for Probe
Conditions: HEK293-TSHR, TSH-stimulated cAMP HTRF, 2 h; series mostly up to 57.5 µM; activity change, negative = inhibition: at the top concentration
From the text: TSH is an alpha/beta heterodimeric glycoprotein hormone secreted from the anterior pituitary gland which belongs to the glycoprotein hormone family. The actions of TSH are mediated by a seven-transmembrane receptor, which upon TSH binding couples preferentially to the G-alpha (s) protein (Gs), resulting in activation of adenylate cyclase and increase in cyclic adenosine 3', 5' monophosphate (cAMP). The TSH receptor (THSR) is mainly expressed in thyroid follicular cells and regulates their growth and function. This cell based assay was conducted on a TSHR transfected HEK 293 cell line, measuring cAMP stimulation using antibody-based Homogeneous Time Resolved Fluorescence (HTRF). Our goal is to identify small molecules that will inhibit (antagonize) the thyroid-stimulating hormone receptor (TSHR), a member of the 7 transmembrane-spanning receptor (7TMR) family of cell surface receptors. TSHR-mediated hyperthyroidism is important in thyroid pathology. The development of small molecule antagonists of TSHR may lead to therapeutic approaches for TSHR-mediated hyperthyroidism caused by constitutively activating mutations or stimulating auto-antibodies associated with Graves' disease. Graves' disease is the leading cause of hyperthyroidism and is caused by autoantibodies that stimulate TSHR (TsAbs) causing thyroid growth and unregulated overproduction of thyroid hormones and existing treatments have liabilities (agranulocytosis). In addition, TSHRs are known to be expressed in multiple extrathyroidal tissues including bone, brain, kidney, testis, fat and cells of the immune system but the role of the TSHR in these tissues is not clear. Therefore, TSHR antagonists/inverse agonists could be used as probes of extrathyroidal TSHR function. Finally, TSHR inverse agonists, which are a subclass of antagonists that inhibit agonist-independent (or basal or constitutive) TSHR signaling, could be used to inhibit TSH-independent signaling in patients with recurrent or metastatic thyroid cancer who are receiving thyroid hormone to suppress TSH. The present assay presents confirmation data for analogues of series of interest in the primary screening assay.
An anti cAMP antibody contains a fluorescent cryptate tag (excitation 337 nm; emission 620 nm) and the acceptor is cAMP-d2 (excitation 620 nm; emission 665 nm). When antibody and cAMP-d2 interact and are excited by a 337 nm light, a FRET occurs resulting in emission at 665 nm. The assay is competition between cAMP-d2 and cAMP (from the cell lysate). The homogeneous protocol allows for one step dispense after stimulation that is automation friendly. Step, Parameter, Value, Description 1, Cells, 3 uL, 2000 TSHR freshly harvested cells/well 1536 TC treated White solid bottom plate (Cells resuspended in 10 mM HEPES buffered HBSS and 70 uM RO 20-1724) 2, Compound, 23 nL, Libraries and controls 3, Compound, 1 uL, EC80 TSH (4 nM final) 4, Time, 2 hours, 37C 5, Reagent, 2 uL, cAMP antibody diluted 1:20 in lysis buffer 6, Time, 30 minutes, Room temperature 7, Detector, HTRF settings, Viewlux

Sequence of Thyrotropin receptor (Homo sapiens) (P16473 whole entry, looked up): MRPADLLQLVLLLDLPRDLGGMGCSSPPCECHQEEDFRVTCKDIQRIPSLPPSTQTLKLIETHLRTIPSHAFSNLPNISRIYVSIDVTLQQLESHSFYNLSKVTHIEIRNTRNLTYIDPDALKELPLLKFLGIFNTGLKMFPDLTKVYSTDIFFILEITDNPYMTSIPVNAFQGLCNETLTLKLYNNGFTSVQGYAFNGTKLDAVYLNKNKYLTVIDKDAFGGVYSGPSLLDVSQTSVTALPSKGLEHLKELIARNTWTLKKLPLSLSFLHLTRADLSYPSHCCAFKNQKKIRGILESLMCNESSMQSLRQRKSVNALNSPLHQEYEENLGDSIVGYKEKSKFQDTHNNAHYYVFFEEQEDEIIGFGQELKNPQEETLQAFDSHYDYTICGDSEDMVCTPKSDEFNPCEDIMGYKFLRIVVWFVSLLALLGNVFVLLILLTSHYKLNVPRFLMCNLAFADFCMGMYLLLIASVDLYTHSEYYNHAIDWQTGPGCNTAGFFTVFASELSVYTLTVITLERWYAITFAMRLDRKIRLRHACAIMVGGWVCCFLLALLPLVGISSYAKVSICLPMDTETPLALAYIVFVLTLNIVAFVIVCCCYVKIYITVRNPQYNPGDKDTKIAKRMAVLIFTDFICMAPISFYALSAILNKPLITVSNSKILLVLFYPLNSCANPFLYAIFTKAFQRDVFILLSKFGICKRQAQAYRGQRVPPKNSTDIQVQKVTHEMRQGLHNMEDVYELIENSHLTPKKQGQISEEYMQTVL

| SMILES | activity change, negative = inhibition [%] | Potency |
| --- | --- | --- |
| COc1ccc(C2Nc3ccccc3C(=O)N2Cc2ccncc2)cc1COc1c(C)cc(NC(C)=O)cc1C (configuration not stated) | -2.14 |  |
| COc1ccc(C2NC(=O)c3ccccc3N2)cc1COc1c(C)cc(NC(C)=O)cc1C (configuration not stated) | -2.55 |  |
| COc1ccc(C2Nc3ccccc3C(=O)N2Cc2cccs2)cc1COc1c(C)cccc1C (configuration not stated) | -18.8 |  |
| Nc1ccccc1C(=O)NCc1ccco1 | 1.62 |  |
| COc1ccc(C2Nc3ccccc3C(=O)N2Cc2cccnc2)cc1COc1c(C)cccc1C (configuration not stated) |  | 36.6 µM (active) |
| COc1ccc(C2Nc3ccccc3C(=O)N2CCCN(C)C)cc1COc1ccc(NC(C)=O)cc1 (configuration not stated) | 1.85 |  |
| COc1ccc(C2Nc3ccccc3C(=O)N2CCO)cc1COc1c(C)cc(NC(C)=O)cc1C (configuration not stated) | -4.88 |  |
